The whole screen tested about 48,000 compounds, of which about 13,000 (27%) showed an effect of 50% or more. Some of the results follow.
tested on: Wolbachia pipientis; assay: Anti-Wolbachia Cell-Based Screen; assay type: functional; design: scale not given: in the data most compounds retested in dose-response had high values; conditions: 5 µM

First: CCC(CC)c1cc(CNC(=O)N2CCOC(C)C2)on1 (stereo unspecified)
Second: CCC(CC)c1cc(CNC(=O)N2CCC(CO)CC2)on1
The “Percent Effect” value of the first is lower: 0.178% for the first, 3.231% for the second.

Compared with `COc1ccc(C(=O)N2CCC(Oc3cccc(C)c3)(C(=O)O)CC2)o1`, `COc1cccc2c1OCC(C(=O)N(C)CCCc1cnn(C)c1)C2` (stereo unspecified) is lower in “Percent Effect” value: -1.031% for the first, -4.921% for the second.

Compared with `Cc1ccc(Cl)c(C(C(=O)O)N(C)Cc2cnn(C)c2)c1` (stereo unspecified), `CSCC(C)N(C)C(=O)c1nn(-c2ccc(F)cc2C)cc1O` (stereo unspecified) is higher in “Percent Effect” value: -5.56% for the first, 188.7% for the second.

Going from `O=C(NC1CCS(=O)(=O)C1)c1sccc1-c1ccc(F)cc1` (stereo unspecified) to `Cc1nc(C(C)NC(=O)COc2ccc(F)cc2)n[nH]1` (stereo unspecified), the “Percent Effect” value falls from 12.15% to -12.19%.

First: CC(C)c1ncc(CN2CCCC2c2[nH]ncc2C(=O)N(C)C)cn1 (stereo unspecified)
Second: CNc1ncc(CN2CCCC2c2[nH]ncc2C(=O)N(C)C)cn1 (stereo unspecified)
The “Percent Effect” value of the first is higher: 138.1% for the first, 118.3% for the second.

Going from `Cc1nn(C)c(C)c1C1CCCN1Cc1cccc(C(=O)N(C)C)c1` (stereo unspecified) to `COc1ncc(CN2CCCC2c2[nH]ncc2C(=O)N(C)C)cn1` (stereo unspecified), the “Percent Effect” value rises from -5.304% to 107.3%.

First: CC(C)c1ncc(CN2C[C@@H](CN3CCCC3)[C@@H](CO)C2)cn1
Second: CC(C)c1ncc(CN2C[C@@H](CN3CCC(O)CC3)[C@@H](CO)C2)cn1
The “Percent Effect” value of the first is lower: -18.71% for the first, -17.14% for the second.

Going from `CC(C)c1ncc(CN2CCCC(CO)C2)cn1` (stereo unspecified) to `CCN1CCN(C[C@@H]2CN(Cc3cnc(C(C)C)nc3)C[C@@H]2CO)CC1`, the “Percent Effect” value falls from -2.469% to -21.09%.

Compared with `CNc1ncc(CN(C)C(=O)[C@@]23CNC[C@@H]2CN(C2CCCC2)C3)cn1`, `CCc1cn[nH]c1C1CCCN(C(=O)c2cnc(NC(C)C)nc2)C1` (stereo unspecified) is lower in “Percent Effect” value: 3.616% for the first, -3.348% for the second.

Compared with `CC(C)c1ncc(CN2CCC(c3n[nH]cc3C(=O)N(C)C)C2)cn1` (stereo unspecified), `CN(C)C(=O)CO[C@@H]1CC[C@H]2[C@H]1OCCN2c1ncc(F)cn1.O=C(O)C(F)(F)F` is lower in “Percent Effect” value: 128.3% for the first, 112.4% for the second.

Compared with `COc1ccccc1CC1CCCN1C(=O)c1cn[nH]c1C` (stereo unspecified), `Cc1cccn2cc(CN3CCCC(c4ccn[nH]4)C3)nc12` (stereo unspecified) is lower in “Percent Effect” value: 6.47% for the first, 3.062% for the second.

Going from `CCC(CC)N(C)S(=O)(=O)c1ccc(CCNC(C)=O)s1` to `CC(C)c1noc(CS(=O)(=O)CC(=O)NCc2ccccc2)n1`, the “Percent Effect” value rises from -16.74% to -6.671%.

First: COCCNC(=O)c1nn(-c2cccc(C(C)C)c2)cc1O
Second: CC(C)c1cccc(-n2cc(O)c(C(=O)NCCC(=O)N(C)C)n2)c1
The “Percent Effect” value of the first is lower: -7.047% for the first, -3.512% for the second.

First: CC(C)c1cccc(-n2cc(O)c(C(N)=O)n2)c1
Second: Cc1cc(F)ccc1-n1cc(O)c(C(N)=O)n1
The “Percent Effect” value of the first is lower: -1.55% for the first, 117.5% for the second.

First: O=C(c1nn(-c2ccccc2F)cc1O)N1CCCC1
Second: O=C(NCCC(=O)N1CCCC1)c1nn(-c2ccccc2F)cc1O
The “Percent Effect” value of the first is higher: -1.057% for the first, -1.899% for the second.

Going from `Cc1cc(F)ccc1-n1cc(O)c(C(=O)NCC[S+](C)[O-])n1` (stereo unspecified) to `Cc1cc(F)ccc1-n1cc(O)c(C(=O)NCC2(O)CCC2)n1`, the “Percent Effect” value falls from 102.5% to 99.53%.

First: C[S+]([O-])CCNC(=O)Nc1cc(F)ccc1-n1cccn1 (stereo unspecified)
Second: CC(C)C(O)CCNC(=O)Nc1cc(F)ccc1-n1cccn1 (stereo unspecified)
The “Percent Effect” value of the first is lower: -7.044% for the first, -1.867% for the second.

Compared with `Cc1nc(NC(=O)c2nn(-c3ccc(F)cc3C)cc2O)n[nH]1`, `COc1cccc(C2C3=C(COC3=O)Nc3[nH]nc(C)c32)c1O` (stereo unspecified) is lower in “Percent Effect” value: 158.1% for the first, 0.9958% for the second.

Compared with `COCCn1ccc2cc(NC(=O)N(C)C(C)CSC)ccc21` (stereo unspecified), `CCSc1ccc(NC(=O)NC(C)c2ccncc2)cn1` (stereo unspecified) is lower in “Percent Effect” value: 13.09% for the first, 4.069% for the second.

Going from `OCc1cc2ccccc2nc1NCC1(O)CCC1` to `O=C(NCC1(O)CCOCC1)c1ccn(-c2ccccc2F)n1`, the “Percent Effect” value falls from 2.986% to -4.813%.

Compared with `Fc1cnc(N2C[C@@H](OCC3CCOCC3)[C@H]3OCCC[C@H]32)nc1.O=C(O)C(F)(F)F`, `Fc1cnc(N2CCO[C@H]3[C@H](OCC4CCOCC4)CC[C@@H]32)nc1.O=C(O)C(F)(F)F` is higher in “Percent Effect” value: 83.11% for the first, 113.1% for the second.

First: Cc1nnc(N2CCO[C@H]3[C@@H](OCc4ccccn4)CC[C@@H]32)s1.O=C(O)C(F)(F)F.O=C(O)C(F)(F)F
Second: CN(C)C(=O)CO[C@@H]1CC[C@H]2[C@H]1OCCN2c1ncccn1.O=C(O)C(F)(F)F
The “Percent Effect” value of the first is higher: 0.4576% for the first, -13.26% for the second.

First: Fc1cnc(N2CC[C@@H](N3CCOCC3)[C@@H]2Cc2ccncc2)nc1.O=C(O)C(F)(F)F.O=C(O)C(F)(F)F
Second: Fc1cnc(N2CCO[C@H]3[C@H](OCCN4CCCC4)CC[C@@H]32)nc1.O=C(O)C(F)(F)F
The “Percent Effect” value of the first is lower: -1.872% for the first, 101.9% for the second.

Compared with `O=C(O)C(F)(F)F.c1cnc(N2CCO[C@H]3[C@H](OCCN4CCCC4)CC[C@@H]32)nc1`, `O=C(CO[C@@H]1CC[C@H]2[C@H]1OCCN2c1ncccn1)N1CCCC1.O=C(O)C(F)(F)F` is lower in “Percent Effect” value: -8.905% for the first, -14.02% for the second.

Compared with `Cc1nnc(N2C[C@@H](OCC3CCCC3)[C@H]3OCCC[C@H]32)s1.O=C(O)C(F)(F)F`, `Cc1nnc(N2C[C@H](OCC3CCCC3)[C@H]3OCCC[C@H]32)s1.O=C(O)C(F)(F)F` is higher in “Percent Effect” value: -7.489% for the first, -7.444% for the second.

Going from `O=C(O)C(F)(F)F.c1cnc(N2CCO[C@H]3[C@H](OCC4CC4)CC[C@@H]32)nc1` to `O=C(O)C(F)(F)F.c1cnc(N2CCO[C@H]3[C@H](OCC4CCOCC4)CC[C@@H]32)nc1`, the “Percent Effect” value falls from 118.2% to 109.2%.

Going from `C1CC(CN2CCO[C@H]3[C@H](OCC4CC4)CC[C@@H]32)CCO1.O=C(O)C(F)(F)F` to `Cc1ccc(N2CCO[C@H]3[C@H](OCC(=O)N4CCCC4)CC[C@@H]32)cc1.O=C(O)C(F)(F)F`, the “Percent Effect” value falls from -2.542% to -12.38%.

Going from `Cn1cccc1C(=O)NS(=O)(=O)c1cnn(-c2ccccc2F)c1` to `c1cnc(N2CCO[C@H]3[C@H](OCCN4CCOCC4)CC[C@@H]32)nc1`, the “Percent Effect” value rises from -15.01% to 4.128%.

From ChEMBL document CHEMBL3988442, “University of Dundee, Small-Polar-MMV Screening Library” (2021)
